Sfp inh: qHTS Assay for Inhibitors of Bacillus subtilis Sfp phosphopantetheinyl transferase (PPTase); Biochemical Sfp PPTase activity, qHTS; Potency, µM, hits mostly inhibitors; actives 3.5% (n = 310,000); AID 1490, 2009;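 further: the enzyme is Sfp with the accession as filed and its product quenches rhodamine fluorescence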
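Buffer: 50 mM Hepes-Na pH 7.6, 10 mM MgCl2, 0.01% Nonidet P-40, 0.01% BSA. Enzyme 15 nM, pre-exposed to compound 15 min; substrates then added and fluorescence change tracked over 30 min.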
L3MBTL1 inh: qHTS Assay for the Inhibitors of L3MBTL1. Lethal(3)malignant brain tumor-like protein 1 (Homo sapiens), Q9Y468. AlphaScreen L3MBTL1–H3K9me1 peptide binding. Potency, µM (top dose mostly 57.1 µM), actives largely listed as inhibitors. actives 0.66% (n = 230,000); further: nearly all actives have a fitted effect of over 60% in size
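AlphaScreen proximity signal between nickel-chelate acceptor and streptavidin donor beads (final 10 ug/mL) reports binding of 50 nM L3MBTL1 to 75 nM biotin-H3 K9me1 peptide; complex incubated with compounds 30 min at room temperature; cefsulodin titration as control.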
HP1b chromo inh: HTS for Inhibitors of HP1-beta Chromodomain Interactions with Methylated Histone Tails; Chromobox protein homolog 1 (Homo sapiens), P83916; AlphaScreen HP1-beta / biotin-H3K9me3 peptide binding; Potency, µM (highest dose often 114 µM), actives largely listed as inhibitors; actives 0.56% (n = 390,000); further: nearly all actives have a fitted effect of over 70% in size
Target sequence (P83916 whole entry, looked up): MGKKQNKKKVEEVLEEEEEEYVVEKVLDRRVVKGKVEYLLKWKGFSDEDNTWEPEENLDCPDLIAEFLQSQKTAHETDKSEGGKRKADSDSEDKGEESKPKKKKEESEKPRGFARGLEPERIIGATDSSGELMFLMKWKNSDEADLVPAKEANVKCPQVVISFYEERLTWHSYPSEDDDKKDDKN
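AlphaScreen: HP1-beta (50 nM) preformed 30 min with biotin-H3(1-18)K9me3 peptide (50 nM) in PBS pH 7.4, 0.01% Tween-20. Compound added for 30 min at RT, then streptavidin donor/nickel chelate acceptor beads (10 ug/mL) for 30 min.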
G9a inh: qHTS Assay for Inhibitors of Histone Lysine Methyltransferase G9a; Histone-lysine N-methyltransferase EHMT2 (Homo sapiens), Q96KQ7; G9a H3K9 monomethylation, AlphaScreen, 2 h; Potency, µM (top dose mostly 102 µM), actives largely listed as inhibitors; actives 8.8% (n = 350,000); further: nearly all actives have a fitted effect of over 75% in size
Target sequence (Q96KQ7 913-1193 limits assumed): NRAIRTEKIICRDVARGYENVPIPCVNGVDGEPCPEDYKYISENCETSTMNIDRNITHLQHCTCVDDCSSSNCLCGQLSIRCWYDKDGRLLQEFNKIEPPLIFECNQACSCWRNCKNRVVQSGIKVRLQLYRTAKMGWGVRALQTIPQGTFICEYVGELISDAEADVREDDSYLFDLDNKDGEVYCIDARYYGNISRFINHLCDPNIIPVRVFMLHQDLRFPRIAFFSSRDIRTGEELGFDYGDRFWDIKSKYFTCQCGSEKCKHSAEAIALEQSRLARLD
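AlphaScreen detection with an anti-monomethyl H3K9 antibody quantified product after a 2 h room-temperature reaction containing 500 nM biotinylated H3K9 peptide, 20 µM SAM and 20 nM enzyme, which had been preincubated 15 min with compound.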
JMJD2A Tudor inh: qHTS Assay for Inhibitors of JMJD2A-Tudor Domain | actives 4.4% (n = 390,000) | Lysine-specific demethylase 4A (Homo sapiens), O75164 | AID 504339, 2011 | AlphaScreen JMJD2A-Tudor / H3K4me3 peptide binding | Potency, µM (titrated, usually from 114 µM), most hits filed as inhibitors; further: nearly all actives have a fitted effect of over 50% in size
BAZ2B inh: qHTS Assay for Inhibitors of BAZ2B | Bromodomain adjacent to zinc finger domain protein 2B (Homo sapiens), Q9UIF8 | AlphaScreen BAZ2B-H3K14Ac peptide displacement | Potency, µM (highest dose often 114 µM), usual class: inhibitors | actives 4.4% (n = 360,000); further: nearly all actives have a fitted effect of over 60% in size
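BAZ2B (50 nM) with biotin-H3(5-23)K14Ac peptide (50 nM) in PBS pH 7.4, 0.01% Tween-20, preformed 30 min, then compound 30 min at room temperature; top concentration 110uM. AlphaScreen streptavidin donor/nickel chelate acceptor beads (10 ug/mL final), 20 min dark, signal read.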
Numbers stand for hits; – = inactive; ? = inconclusive; · = no result shown; [ ] = remark or other dose. Compounds with a hit are over-represented: about 12% of the library has one in this group of screens. The call rests on the fitted dose curve; in most records, active means well fitted curve in the direction sought with a large enough effect; inconclusive means small, poorly fitted or top-dose-only effect, or another doubt; inactive means no such curve, though single readings can be large; an effect the other way counts as inactive or inconclusive.

SMILES	Sfp inh	L3MBTL1 inh	HP1b chromo inh	G9a inh	JMJD2A Tudor inh	BAZ2B inh
COCCn1c(=O)c(-c2ccc(OC)cc2)nc2cnc(N3CCOCC3)nc21	–	·	·	–[0.501 µM]	·	·
CCc1ccccc1NC(=O)CSC1=Nc2ccccc2C2=NC(Cc3ccccc3)C(=O)N12 (stereo not drawn)	·	·	–	–	–	–
O=C(CSc1n[nH]c(-c2ccccc2Cl)n1)N1CCN(c2ccc(F)cc2)CC1	·	·	–	–	–	–
Cc1ccc(N2CC(C(=O)NCc3nnnn3-c3ccc(C)c(C)c3)CC2=O)cc1C (stereo not drawn)	·	·	–	–	–	–
Cc1cccc[n+]1CC(=O)/C=C1\N(C)c2ccccc2C1(C)C	–	–	–	–	–	–
CCC(C)c1ccc(O)c(NC(=O)c2cccnc2)c1 (stereo not drawn)	–	·	–	50µM	–	–
Cc1nc(NC(=O)c2ccccc2)sc1-c1csc(Nc2ccc(Cl)cc2Cl)n1	–	–	·	25µM	·	50µM
CCOC(=O)c1sc(NC(=O)c2cc(CC)on2)c(C(=O)OCC)c1C	·	·	–	–	–	–
S=c1[nH]nc(COc2ccccc2)n1/N=C/c1ccc(Cl)cc1	–	·	–	7.08µM	–	–
COc1cccc(CNc2ccc3c(c2)ncn3C)c1OC	–	–	–	–	?	?
COc1ccc(Cl)cc1NC(=O)Cc1coc2c(C)c(C)ccc12	·	·	–	–	–	–
CCOc1ccc(NC(=O)CN(C)C(=O)c2ccc3nc(CC)c(CC)nc3c2)cc1OCC	·	–	–	50µM	–	–
CCC(=O)N1CCc2cc(CNS(=O)(=O)c3ccc(C(C)C)cc3)ccc21	·	·	–	–	–	–
CN(C)c1ccc(CN(CC2CCCO2)C(=O)c2ccc(Br)cc2)cc1 (stereo not drawn)	·	·	?	14µM	50µM	40µM
O=C(CCC1N=C2c3ccccc3N=C(SCc3cccc(F)c3)N2C1=O)NCc1cccs1 (stereo not drawn)	·	·	–	–	79µM	–
CCC(=O)N1c2ccc(S(=O)(=O)N3CCC(C)CC3)cc2CC1C (stereo not drawn)	·	·	–	–	–	·
CN1CCc2c(sc3nc(SCC(=O)N4CCOCC4)n(-c4ccc(Cl)cc4)c(=O)c23)C1	–	·	–	71µM	–	?
O=c1[nH]n2c(C(F)(F)F)cc(C3CC3)nc2c1N=Nc1ccccc1	–	·	–	–	?	?
CCC(C)NC(=O)c1cnn(-c2ccc(Cl)cc2)c1C1CCN(C(=O)OC(C)(C)C)CC1 (stereo not drawn)	·	·	–	–	–	–
CCCn1cnc2cc(NCc3cccs3)ccc21	–	–	–	17.8µM	?	?
COc1ccc(N2CCN(C(=O)CCc3ccccc3OC)CC2)cc1	–	·	–	79.4µM	?	?
CC1CN(C(=O)COC(=O)c2ccc(C#N)cc2)CC(C)O1 (stereo not drawn)	–	·	–	50.1µM	–	–
Cc1cc2cc(CCNC(=O)c3ccc(C)c([N+](=O)[O-])c3)c(=O)[nH]c2cc1C	–	–	–	–[12.7 µM]	–	–
COC(=O)c1ccc(C2c3c(oc4ccccc4c3=O)C(=O)N2c2nc(C)c(C(=O)OC)s2)cc1 (stereo not drawn)	·	·	–	?	–	–
O=C(Nc1ccc(NC(=O)C2CCCCC2)nc1)c1ccccn1	–	–	–	28µM	?	?
Cc1cc(=O)[nH]c(N/N=C/C2=C(N3CCOCC3)C(=C\c3ccc(Cl)cc3)/CC2)n1	40µM	–	–	7.9µM	–	–
CN(C)Cc1ccccc1-c1cc(N(C)Cc2ccco2)ncn1	–	·	·	–[0.501 µM]	·	·
